In PubChem BioAssay AID651718 (The Scripps Research Institute Molecular Screening Center, 2012) one finds inhibition data, which are given here for 87 molecules.

What is called inhibition is the change of the read-out against control, counted positive when it falls.

Among all 360,000 compounds or so, about 2,700 (0.75%) were called active. No stated cut-off is given here; in the data, active means inhibition above about 4.5%; inactive means the rest. Many of the other results were omitted from the sample, so actives are more common in it than they were.

The test system of this experiment is Methionine sulfoxide reductase A (Bos taurus). The experiment in a line: inhibition of methionine sulfoxide reductase A – biochemical, absorbance, bovine, HTS, primary screen (AID 651718).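 Further: 0% = vehicle wells with enzyme and 100% = reference inhibitor wells.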 The following applies: purified bovine MsrA, absorbance read-out; at 15.5 µM; active compounds read high.
On to `Cc1c(C)n2c(SCC(=O)N3CCCC3)nnc2[nH]c1=O`, for which the inhibition is -0.57% (inactive).
For the molecule `COc1ccccc1-c1ccc([C@@H]2C[C@H]3[C@H](CON3C)CN2S(=O)(=O)c2cc(Cl)cc(Cl)c2)cc1`, the inhibition was -0.24% (inactive).
For `COC(=O)c1ccc(OC(=O)c2cnccn2)cc1`, the inhibition is 0.63% (inactive).
Consider `COc1ccccc1-c1n[nH]nc1C1=CC(=O)CC(C)(C)C1`, for which the inhibition was 2.39% (inactive).
On to `Cc1ccc(-c2noc(CC(c3ccccc3)c3ccccc3)n2)cc1`, for which the inhibition is 0.66% (inactive).
For the molecule `CCc1nnc(NS(=O)(=O)c2ccc(NC(=S)NC(=O)/C=C/c3cccs3)cc2)s1`, the inhibition is 4.76% (active).
The result for `CCOC(=O)c1c(C)[nH]c(C)c1C(=O)CSc1nc(N)cc(N)n1` reads 0.97% (inactive).
As for `CC(=O)Nc1ccc2nc(NC(=O)CS(=O)(=O)c3ccc(F)cc3)sc2c1`, the inhibition was 1.73% (inactive).
With `COC(=O)N1Cc2ccnnc2CC1c1ccccc1Br` (configuration not stated) the figure was -0.9% (inactive); with `Cc1cc(C(=O)N/N=C/c2ccc(O)c([N+](=O)[O-])c2)c(C)n1-c1ccc(F)cc1`, 4.88% (active); with `O=c1c2ccccc2nnn1CSc1nc2sc3c(c2c(=O)n1CC1CCCO1)CCC3` (configuration not stated), -0.37% (inactive).
With `CN1CCNC(=O)C1CC(=O)NCCC1=CCCCC1` (configuration not stated), the inhibition was 2.03% (inactive).
In the case of `O=C1/C(=C\Nc2ccccc2)CCN1c1ncccn1`, the inhibition was 5.03% (active).
The result for `Cc1cc(C(C)(C)C)cc(S(=O)(=O)Nc2ccc(C(=O)O)cc2)c1C` reads 1.5% (inactive).
With `C(=N/Nc1cc(N2CCOCC2)nc(N2CCOCC2)n1)/c1ccccc1` the figure was 5.01% (active); with `CCc1ccc(C2=CC(=O)CC(C)(C)C2=O)cc1`, 0.09% (inactive).
For `CCOC(=O)CNC(=O)N(C)[C@H]1C[C@H]2c3[nH]c4c(-c5ccc6c(c5)OCO6)cccc4c3CCN2C(=O)[C@H]1[C@H](C)O`, the inhibition is 0.91% (inactive).
For `COc1ccc(NC(=O)NNC(=O)COc2cc(C)c(Cl)c(C)c2)c(OC)c1`, the inhibition was -0.36% (inactive).
`COC(=O)C1=C(C)N(Cc2ccc(C(F)(F)F)cc2)C(=NCc2ccc(C(F)(F)F)cc2)NC1c1cccc(Cl)c1` (configuration not stated): the inhibition was -2.13% (inactive).
Turning to `CC(C)(C)n1nc(C2CC2)c(Br)c1NC(=O)c1ccccc1F`, the inhibition was -0.05% (inactive).
On to `Cc1n[nH]c(=O)nc1N/N=C/c1cccs1`, for which the inhibition was 5.54% (active).
On to `O=C(Nc1cccc(F)c1)[C@@H]1CCCN1`, for which the inhibition is 0.99% (inactive).
On to `Cn1ccs/c1=N\S(=O)(=O)c1ccc(C(C)(C)C)cc1`, for which the inhibition is -0.4% (inactive).
With `Cc1cc(NCCc2c[nH]c3ccccc23)ccc1Oc1cccnc1` the figure was -0.9% (inactive); with `CCOc1cc(/C=N/NC(=O)c2ccc(CSc3nncn3C)cc2)ccc1OCC(=O)N1CCOCC1`, 4.92% (active).
Consider `CN(CCO)c1ccc(/C=N/Nc2nncc3ccccc23)cc1`, for which the inhibition was 2.64% (inactive).
Turning to `Cc1ccccc1-n1c(C)cc(/C=N/NC(=O)c2ccc(CN3CCOCC3)cc2)c1C`, the inhibition is 1.71% (inactive).
`COc1ccc(NC(=O)N(C)C[C@@H]2OCCCC[C@@H](C)Oc3ccc(NC(=O)NC4CCCCC4)cc3C(=O)N([C@H](C)CO)C[C@@H]2C)cc1`: the inhibition was -0.24% (inactive).
With `COc1ccc(/C=N/Nc2cc(N3CCOCC3)nc(C)n2)c(OC)c1` the figure was 5.8% (active).
In the case of `Cc1ccc(OCCCC(=O)Nc2ccc(N3CCOCC3)cc2)cc1`, the inhibition is -1.28% (inactive).
On to `COc1cc(C2CC(=O)N3CN(Cc4ccccc4)CSC3=C2C#N)ccc1OCc1ccccc1` (configuration not stated), for which the inhibition was 0.9% (inactive).
Take `COc1ccc(C(=O)Nc2c(N)nc(SCC(=O)N3CCC(C)CC3)[nH]c2=O)cc1OC`: the inhibition was -1.43% (inactive).
The result for `COc1ccc(C2/C(=C(/O)c3ccccc3)C(=O)C(=O)N2C)c(OC)c1` (configuration not stated) reads 4.89% (active); that for `CCN1C(=O)N[C@@H]2C[C@H](C(=O)N3CCCC3)[C@H](C)[C@H](c3ccccc3)C[C@@H]21`, -0.32% (inactive); that for `COC(=O)C1=C(C)N(Cc2cccc(C(F)(F)F)c2)C(=NCc2ccccc2)NC1c1ccccc1C(F)(F)F` (configuration not stated), -1.24% (inactive).
Regarding `CNS(=O)(=O)c1ccc(NC(=O)C2CC(=O)N(c3ccc(Cl)cc3)C2)cc1` (configuration not stated), the inhibition is 1.4% (inactive).
With `O=C(NCC(c1ccco1)N1CCc2ccccc21)c1cccc(F)c1` (configuration not stated), the inhibition is -0.1% (inactive).
Consider `CC(=O)Nc1cccc(OCC(=O)/C=C2\N(C)c3ccccc3C2(C)C)c1`, for which the inhibition is 3.18% (inactive).
For `CC(=O)C1=C(C)NC(C)=C(C(C)=O)C1c1cn(-c2ccccc2)nc1-c1cccs1`, the inhibition is 1.65% (inactive).
Consider `COc1cccc(-c2nn(C)c3sc(C(=O)N4CCN(c5ccccc5)CC4)cc23)c1`, for which the inhibition is 4.59% (active).
With `CSc1nc(N(C)NC(=O)c2cccc(C)c2)c2ccccc2n1` the figure was 0.74% (inactive); with `CC(=O)c1ccccc1OCc1ccc(C(=O)c2ccccc2)cc1`, 0.66% (inactive).
For the molecule `S=c1[nH]nc(-c2ccccc2)n1/N=C/c1c[nH]c2ccccc12`, the inhibition is 5.73% (active).
Regarding `Cc1sc(NC(=O)C2=COCCO2)c(C#N)c1C`, the inhibition is 0.89% (inactive).
For the molecule `Cc1ccc(Nc2cc(C)nc3c(C)ccc([N+](=O)[O-])c23)cc1`, the inhibition is -0.67% (inactive).
As for `COc1ccccc1Oc1ccc(N/C=C2/CCCC2=O)cc1`, the inhibition was 1.18% (inactive).
On to `COCCN(C(=O)C(C)C)c1nnc(-c2ccc(C(C)(C)C)cc2)s1`, for which the inhibition is -0.05% (inactive).
In the case of `COc1cccc(CNC(=O)[C@H]2CCCN2C(=O)[C@H]2CCCN2C(=O)C2CCCCC2)c1`, the inhibition was -0.24% (inactive).
In the case of `COc1ccc(/C=C(\C#N)C(=O)ONC2=NCCCCC2)cc1`, the inhibition is 1.44% (inactive).
With `Cc1cc2c(nc1C)CCCN2C` the figure was 0.48% (inactive).
Consider `COc1ccc(C2=CN(Cc3ccccc3)C(c3ccc(OC)cc3)CC2=O)cc1` (configuration not stated), for which the inhibition was -0.65% (inactive).
`CNC(=S)N/N=C/c1ccc(N2CCOCC2)s1`: the inhibition is 3.27% (inactive).
Regarding `CC(=O)C1=C(C)N(Cc2ccccc2)C(=S)NC1c1cccc(Br)c1` (configuration not stated), the inhibition is 0.33% (inactive).
Regarding `CSc1nc2c(c(=O)[nH]1)C(c1cccc(Cl)c1Cl)CC(=O)N2` (configuration not stated), the inhibition is -1.13% (inactive).
For `Cc1c(C=O)c2ccccc2n1CC(=O)O`, the inhibition was 2.23% (inactive).
In the case of `CN1C(=O)C(Br)(Br)CC1c1cccnc1` (configuration not stated), the inhibition is 1.57% (inactive).
In the case of `COc1ccc(CCNC(=O)c2ccccc2-c2ccccc2C(=O)O)cc1OC`, the inhibition is -1.11% (inactive).
With `Fc1ccccc1/C=N/Nc1cc(N2CCCCC2)ncn1` the figure was 1.96% (inactive); with `Cc1cccc(-n2c(O)c(C=Nc3ccccc3N)c(=O)[nH]c2=O)c1`, 5.11% (active).
With `CCc1nc2ccc(C(=O)N3CCN(c4cccc(Cl)c4)CC3)cc2nc1CC`, the inhibition is 0.35% (inactive).
In the case of `Clc1cccc(-c2nc3nc4ccccc4nc3n2Cc2ccco2)c1`, the inhibition is 4.87% (active).
The result for `CCCCN1C(=O)C(CC(=O)NCc2cccs2)CC(C(=O)N2CCOCC2)=C1C` (configuration not stated) reads 0.14% (inactive).
`COc1ccccc1CC(=O)Nc1ccc(S(=O)(=O)N2CCCC2)cc1`: the inhibition is -0.82% (inactive).
With `COc1cc(Nc2nc3ccc(Cl)cc3n3cnnc23)cc(OC)c1OC` the figure was -1.86% (inactive); with `COc1ccc(S(=O)(=O)N(C)CC(=O)N2CCCC2)cc1Cl`, -0.26% (inactive).
For `Cc1ccc(C(=O)Nc2c(C#N)c(C)c(C)n2Cc2ccccc2)cc1`, the inhibition was -0.41% (inactive).
`O=C(O)c1ccccc1Cc1ccc(F)c2ccccc12`: the inhibition is 0.31% (inactive).
Turning to `Cc1ccc(C)c(NC2=NCC(=O)N2c2ccc3c(c2)OCCO3)c1`, the inhibition was 0% (inactive).
`O=C(O)c1ccc(N/N=C/c2cn(-c3ccccc3)nc2-c2cccs2)cc1`: the inhibition was 8.7% (active).
On to `CCc1ccc2c(c1)NC(=O)C2(C)Cc1ccc(OC(F)(F)F)cc1` (configuration not stated), for which the inhibition is 1.57% (inactive).
For the molecule `COC(=O)[C@]12C[C@H](CC(=O)NCCc3ccccc3OC)C(=O)N(Cc3ccccc3)C1=C[C@H](C(C)C)O[C@@H]2C1CC1`, the inhibition was 0.87% (inactive).
Regarding `CSCc1nnc(NC(=O)c2ccc(S(=O)(=O)N3CCCCC3C)cc2)o1` (configuration not stated), the inhibition is -0.31% (inactive).
With `CCN(CC)c1ccc(/C=N/NC(=O)CNC(=O)c2cccs2)cc1`, the inhibition was 4.8% (active).
`COCCNC(=S)N/N=C/c1c(C)[nH]c2ccccc12`: the inhibition was 5.52% (active).
As for `CC(=O)N1C[C@@H](CO)[C@@H](N(C)C(=O)C(C)(C)C)C[C@H]1c1ccccc1Br`, the inhibition was 0.66% (inactive).
For `O=C(Nc1ccccc1N1CCOCC1)c1ccncc1`, the inhibition is 1.2% (inactive).
For `O=C(Cc1ccccc1)Nc1cccc(C(=O)N/N=C/c2ccco2)c1`, the inhibition is 2.33% (inactive).
As to `COc1ccccc1CC1(C)C(=O)Nc2ccc(OC(F)(F)F)cc21` (configuration not stated), the inhibition is -0.13% (inactive).
The result for `COC(=O)CN1C(=O)C(O)=C(C(C)=O)C1c1ccc([N+](=O)[O-])cc1` (configuration not stated) reads 4.6% (active); that for `CC(C)OCCCNC(=S)N1CCC(C(=O)c2ccc3c(c2)OCCO3)CC1`, -0.4% (inactive).
On to `COc1ccc(/C=C2\SC(=O)N(CCC(=O)NC3CCS(=O)(=O)C3)C2=O)cc1` (configuration not stated), for which the inhibition was 7.15% (active).
As for `O=S1(=O)c2c(cccc2N2CCCC2)O[C@H](COCc2ccccc2)CN1C1CC1`, the inhibition is 0.28% (inactive).
As for `CCCCCCCCN1C(=O)[C@@H](CC(=O)NCCCC)C[C@@]2(C(=O)OC)C1=C[C@H](C(C)(C)C)O[C@@H]2C`, the inhibition was 0.08% (inactive).
As to `CCN(CC)c1ccc(C(=O)N/N=C(\C)c2cccc(OC)c2)cc1`, the inhibition is 1.78% (inactive).
With `COc1cccc(/C(C)=N/Nc2ncc(Cl)cc2Cl)c1` the figure was 5.21% (active); with `COc1ccccc1CCn1cnc(-c2ccccc2)c1C(C)C`, 0% (inactive).
For the molecule `Cn1c(=NC(=O)c2ccco2)sc2cccc(F)c21`, the inhibition was 4.22% (inactive).
